Here are results for 99 compounds from PubChem BioAssay AID1942 (Johns Hopkins Ion Channel Center, 2009).

Molecules are shown by their SMILES. About 580 (24%) of roughly 2,400 compounds were called active. Not all results are given here. Values without a mark were called inactive.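 The calls were made as follows: active = activity change at or above the mean plus 3 SD of buffer wells without dofetilide, per plate; inactive = the rest.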

Sequence of Potassium voltage-gated channel subfamily KQT member 2 (Rattus norvegicus) (O88943 whole entry, looked up): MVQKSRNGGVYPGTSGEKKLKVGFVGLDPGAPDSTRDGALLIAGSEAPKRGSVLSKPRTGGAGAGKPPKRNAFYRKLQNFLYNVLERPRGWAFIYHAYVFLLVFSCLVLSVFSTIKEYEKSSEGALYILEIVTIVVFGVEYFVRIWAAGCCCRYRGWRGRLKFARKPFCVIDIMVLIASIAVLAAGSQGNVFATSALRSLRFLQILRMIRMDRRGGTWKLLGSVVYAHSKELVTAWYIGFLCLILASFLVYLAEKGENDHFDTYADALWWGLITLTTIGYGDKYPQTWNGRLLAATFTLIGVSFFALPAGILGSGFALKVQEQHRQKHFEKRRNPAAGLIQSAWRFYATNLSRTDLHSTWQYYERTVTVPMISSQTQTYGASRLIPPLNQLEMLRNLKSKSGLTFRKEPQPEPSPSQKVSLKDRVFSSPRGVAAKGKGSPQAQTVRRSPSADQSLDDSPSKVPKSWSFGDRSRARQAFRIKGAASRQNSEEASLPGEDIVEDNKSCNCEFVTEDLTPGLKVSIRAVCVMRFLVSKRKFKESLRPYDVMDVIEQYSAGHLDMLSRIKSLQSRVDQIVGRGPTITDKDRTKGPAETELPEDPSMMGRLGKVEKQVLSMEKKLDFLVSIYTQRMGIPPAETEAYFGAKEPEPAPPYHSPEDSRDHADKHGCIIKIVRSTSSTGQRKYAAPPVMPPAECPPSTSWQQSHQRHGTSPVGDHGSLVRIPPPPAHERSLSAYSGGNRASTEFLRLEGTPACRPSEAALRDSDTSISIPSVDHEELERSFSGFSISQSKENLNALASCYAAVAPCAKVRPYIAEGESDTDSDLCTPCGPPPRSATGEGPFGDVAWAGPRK

The assay has as its target Potassium voltage-gated channel subfamily KQT member 2 (Rattus norvegicus) (UniProt O88943). Briefly: KCNQ2 potentiation in CHO cells – cell-based, FluxOR thallium flux, counter-screen for hERG block protector project, confirmation (AID 1942).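 Also: normalized value minus buffer-control mean plus three SD of buffer wells.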 Particulars: FluxOR thallium flux fluorescence, at 10 µM, active compounds read high. (In general: A counterscreen serves to expose hits that act by an unwanted route or on another target.)
As to `S=c1nc(Cc2ccc(Cl)cc2)[nH]c2ccccc12`, the activity change, less the hit threshold is 28.2% (active). Regarding `COCCOC(=O)C1=C(C)Nc2ncnn2C1c1ccc(F)cc1` (centres undefined), the activity change, less the hit threshold was -22%.

On to `COc1ccc(COC(=O)C2CCN(S(=O)(=O)c3cccs3)CC2)cc1`, for which the activity change, less the hit threshold was -20.1%. `O=C(NC(=S)N(CCc1ccccc1)CCc1ccccc1)c1ccco1`: the activity change, less the hit threshold is 36% (active). Next, `CCSc1nc(=S)cc(C)[nH]1`: 48.7% (active). Next, `O=C(NC(=S)Nc1ccc(N2CCOCC2)c(Cl)c1)c1sc2ccccc2c1Cl`: -10.6%. With `CSc1ccc(/C=N/NC(=O)c2cccs2)cc1` the figure was -22.9%.

For the compound `Cc1ccc2oc3c(c(=O)c2c1)C(c1cccs1)N(CCCN(C)C)C3=O` (centres undefined), the activity change, less the hit threshold is 7.1% (active). `CCOC(=O)c1c(SCC(=O)Nc2nc(C)cs2)nc(=O)[nH]c1C`: the activity change, less the hit threshold is -17.9%. Next, `Cc1cccc(/C=N/n2c(COc3ccccc3)n[nH]c2=S)c1`: -13.8%; `N#CCCn1cc(/C=N/NC(=O)c2ccncc2)c(-c2ccc(F)cc2)n1`: -4.3%.

Consider `COc1cc(C(=S)N2CCOCC2)ccc1OC(=O)c1ccc([N+](=O)[O-])cc1[N+](=O)[O-]`, for which the activity change, less the hit threshold is -27.5%. Next, `Cc1ccc(C(=O)NC(=S)Nc2ccccc2C(F)(F)F)cc1`: -24.5%; `Cc1ccc(C(C)C)c(OCc2n[nH]c(=S)o2)c1`: 10.8% (active); `O=C(O)c1cc(N/N=C/c2ccc(-c3ccccc3)cc2)ccc1Cl`: -22.4%.

In the case of `CC1c2nc3ccccc3n2C(CC(=O)NCCCN2CCOCC2)C(=O)N1Cc1ccccc1` (centres undefined), the activity change, less the hit threshold was -19.4%. As to `Cc1cc(C=O)c2c(c1)C=CC1(Oc3ccccc3C(=O)N1C)O2` (centres undefined), the activity change, less the hit threshold was -0.3%.

Consider `CC(=O)c1c(C)c2c(n1CCN(C)C)CCCC2`, for which the activity change, less the hit threshold was -11.1%.

As for `C/C(=N/NC(=O)c1ccncc1)c1ccc2c(c1)OCO2`, the activity change, less the hit threshold is -22.1%. With `COC(=O)c1sccc1NC(=S)NCc1ccc(Cl)cc1` the figure was 3.3% (active); with `NC(=O)CSc1nc2ccccc2c(=O)n1CCc1ccccc1`, -15.2%. Consider `O=C1OCCC1Sc1nc2ccccc2c(=O)n1Cc1ccc(F)cc1` (centres undefined), for which the activity change, less the hit threshold is -2%.

As for `Cc1cc(C(F)(F)F)c2sc(N)nc2n1`, the activity change, less the hit threshold is -4.4%.

Consider `COc1ccc(NC(=O)CNC(=O)c2cccs2)cc1Cl`, for which the activity change, less the hit threshold was -13.7%. On to `Cc1ccc2nc(NC(=S)NC(=O)c3ccco3)sc2c1`, for which the activity change, less the hit threshold is -6.5%. With `CCOC(=O)c1sc(NC(=S)NC(=O)c2ccccc2)nc1C` the figure was -3.4%. With `O=C(c1ccc2c(c1)N(Cc1ccccc1F)C(=O)c1ccccc1S2(=O)=O)N1CCCC1` the figure was -23.2%; with `Cc1ccc(-c2nc(CSCC(=O)N3CCOCC3)c(C)o2)cc1`, -25.1%; with `Cc1ccc(OC(=O)c2ccc(Br)o2)cc1`, 46.8% (active). For `CC[C@@H](C(=O)[C@@H](C)[C@@H](O)[C@H](C)CCc1ccc(C)c(O)c1C(=O)O)[C@H]1O[C@](CC)([C@H]2CC[C@](O)(CC)[C@H](C)O2)C[C@@H]1C`, the activity change, less the hit threshold is 155% (active).

As to `Cc1sc2ncnc(SCC(=O)NC(=O)c3cccn3C)c2c1C`, the activity change, less the hit threshold is -2.4%.

Regarding `CC(=O)c1ccc(N2CCN(C(=O)Cc3ccccc3)CC2)c(F)c1`, the activity change, less the hit threshold was -28%. Next, `S=C(N/N=C/c1ccc(Cl)cc1)N1CCOCC1`: -26.9%; `CC(=O)Nc1ccc(NC(=O)CSc2ncc(C(=O)Nc3ccc(Cl)cc3)c(=O)n2C)cc1`: -4.1%; `Cc1sc2ncnc(SCC(=O)c3ccc(O)cc3O)c2c1C`: 2.9% (active). Next, `COc1cccc2sc(Nc3nnc(-c4ccccc4Cl)o3)nc12`: 9.4% (active); `Cc1cccc(Cn2c(O)c(N=NC(=S)Nc3ccccc3F)c3ccccc32)c1`: -22.3%. Next, `CN(C)C(=O)c1cc(C(=O)c2ccc(Cl)cc2Cl)c[nH]1`: -14.9%; `S=c1[nH]cc(Cc2ccccc2)s1`: 1.4% (active). As to `c1ccc(CCCNc2ncnc3nc[nH]c23)cc1`, the activity change, less the hit threshold was 30.4% (active). Consider `Cc1ccc(/C=C/C(=O)C2C(=O)c3ccccc3C2=O)cc1`, for which the activity change, less the hit threshold was 48.1% (active). With `Cc1[nH]cnc1CSCCN` the figure was -10.5%. As for `Cc1ccc(C(=O)O)cc1-c1ccc(/C=C2\SC(=O)N(CC(=O)Nc3ccccc3)C2=O)o1`, the activity change, less the hit threshold is -22%.

Take `COc1cccc(CN=c2c([N+](=O)[O-])nn(-c3ccccc3C)n2O)c1`: the activity change, less the hit threshold was -19.6%. Next, `Cc1cccc(NC(=S)NC(=O)c2cc(-c3ccccc3)nc3ccccc23)c1`: -14.7%. Next, `CC(=O)c1c(C)nc(C)nc1NC(=O)C(C)C`: -17.2%; `Cc1cc(Cl)ccc1OC(C)C(=O)NCCc1ccc2c(c1)OCCO2` (centres undefined): -30.8%; `C=CCNC(=O)c1ccccc1NC(=O)COc1ccc(OC)cc1`: -11.7%. Next, `O=C(NCC1CCCO1)c1ccc2c(=O)n(Cc3ccco3)c(SCC(=O)N3CCCC3)nc2c1` (centres undefined): 3.2% (active); `CC(C)CN(C(=O)COC(=O)CNC(=O)c1ccccc1F)c1c(N)n(Cc2ccccc2)c(=O)[nH]c1=O`: -7.7%. For the compound `O=[N+]([O-])c1cc(F)c2cccnc2c1O`, the activity change, less the hit threshold is 6.4% (active).

With `Cc1nnc(SCC(=O)Nc2nccs2)n1N`, the activity change, less the hit threshold is -19.4%. As for `CN1C(=O)C2(OCC(C)([N+](=O)[O-])CO2)c2ccccc21` (centres undefined), the activity change, less the hit threshold was -9.8%. Next, `OC(CCN1CCOCC1)c1ccccc1` (centres undefined): -33.4%; `O=[N+]([O-])c1ccc(Nc2ccccc2F)nc1`: -2.6%; `COc1ccc(S(=O)(=O)Nc2cccnc2)cc1`: -17.2%.

On to `O=C(NC(=S)Nc1ncc(Br)cc1Br)c1ccccc1`, for which the activity change, less the hit threshold was -0.7%. `CCOC(=O)N1CCN(C(=O)CSc2nc3c([nH]c4ccccc43)c(=O)n2CC)CC1`: the activity change, less the hit threshold is -17.8%. In the case of `Cc1ccc(C(=O)CC(=O)COc2ccc(Cl)cc2C)cc1`, the activity change, less the hit threshold was -1.4%. As to `C[C@@H]1CCCCCCCCCCC1=O`, the activity change, less the hit threshold is -18%.

On to `COc1ccc(C(=O)CC(=O)C(=O)Nc2ccccc2)cc1`, for which the activity change, less the hit threshold was 3.1% (active). With `COC(=O)c1sccc1NS(=O)(=O)c1ccc(F)cc1F` the figure was -1.9%; with `O=C1c2nc3cc(-c4ccco4)[nH]n3c(=O)c2CN1Cc1ccccc1`, -13.6%. With `COC(=O)c1c(NC(=O)CN2CCOCC2)sc2c1CCC(C)C2` (centres undefined) the figure was -9.9%; with `COc1ccc(NS(=O)(=O)c2ccc3ccccc3c2)c2ncccc12`, -12.6%; with `Cn1ncc2c(NNC(=O)Cc3ccccc3)ncnc21`, -14.4%. With `Cn1c(=O)[nH]c(=O)c2c1nc(CN1CCN(c3ccccc3F)CC1)n2CCCc1ccccc1`, the activity change, less the hit threshold is -12.9%. Consider `CCN(CC)CCCN1C(=O)c2oc3ccccc3c(=O)c2C1c1cccs1` (centres undefined), for which the activity change, less the hit threshold is 12.9% (active). Next, `Cc1ccc(-c2noc(CCC(=O)NC3CCCC3)n2)cc1`: -9.6%; `CC(=O)/C=C1/C(=O)Nc2ccccc21`: -27.4%; `COc1ccc(-c2nc(-c3ccccn3)ncc2S(C)(=O)=O)cc1`: -15.6%. With `COc1cccc(-c2cc(C(F)(F)F)nc(N3CCCCC3)n2)c1` the figure was -10.8%; with `COc1cccc2sc(Nc3nnc(-c4ccc(F)cc4)o3)nc12`, 45.4% (active).

Regarding `O=[N+]([O-])c1ccc(CSc2nnc(SCc3ccc(Cl)cc3)s2)cc1`, the activity change, less the hit threshold was -10.9%. For the compound `CCOc1cc(N2CCOCC2)c(OCC)cc1NC(=O)CCC1CCCC1`, the activity change, less the hit threshold was 75.8% (active). Regarding `Cc1ccc(CN2CCN(CC(=O)NC(C)c3ccc4c(c3)OCCO4)C2=O)cc1` (centres undefined), the activity change, less the hit threshold is 16.9% (active). With `CCCCOc1ccc(-c2c(C#N)c(N)[nH]c(=S)c2C#N)cc1` the figure was -10.1%; with `COc1nnc(-c2ccc(C)c(S(=O)(=O)NC(C)(C)CO)c2)c2ccccc12`, -9.1%. For the compound `Cc1[nH]n(-c2ccc(Cl)cc2)c(=O)c1/C=N/c1nnc(-c2ccccc2)s1`, the activity change, less the hit threshold is 170% (active). Take `Cc1csc(NC(=O)C2C3C=CC(C3)C2C(=O)O)n1` (centres undefined): the activity change, less the hit threshold is -13.2%.

Regarding `COCCCNC(=O)CCc1nnc(Cc2ccc(-c3ccccc3)cc2)o1`, the activity change, less the hit threshold is -5.1%. For the compound `CC1=NN(C(=O)c2cc(C)nn2C)C(O)(C(F)(F)F)C1` (centres undefined), the activity change, less the hit threshold was -11.2%. Next, `CN(Cc1ccsc1)C(=O)CCc1nnc(Cc2c[nH]c3ccccc23)o1`: -10.9%. Take `COc1cccc(N2CC(C(=O)Nc3nnc(SCC(=O)NCC4CCCO4)s3)CC2=O)c1` (centres undefined): the activity change, less the hit threshold was -12.6%. With `COc1cccc(C=NCC(C)N=Cc2cccc(OC)c2O)c1O` (centres undefined) the figure was -2.9%; with `Cc1ccc(/C(O)=C/C(=O)C(=O)NC23CC4CC(CC(C4)C2)C3)cc1`, 1.2% (active). Next, `O=C(N/N=C/c1ccccn1)c1cc(-c2ccc(Br)cc2)nc2ccccc12`: -26.1%. With `O=C(O)c1ccc2c(c1)C(=O)N(c1cc([N+](=O)[O-])ccn1)C2=O` the figure was -1.1%. Regarding `Oc1c(N=Nc2ccccn2)ccc2ccccc12`, the activity change, less the hit threshold is 7.7% (active). As to `CCCCc1c(O)nc(SCC(=O)O)[nH]c1=O`, the activity change, less the hit threshold was -17.9%. Next, `Cc1ccc(C(=O)N/N=C(/CC(=O)c2cccs2)C(F)(F)F)cc1`: 5.2% (active); `Cc1ccc(S(=O)(=O)N2C(=O)/C(=C3\SC(=S)NC3=O)c3ccccc32)cc1`: -14.4%; `O=C(Cc1ccc(Cl)cc1)Nc1cccc(-c2nnc(-c3ccco3)o2)c1`: -13.4%. With `C/C(=N\O)C1CC(CC(=O)O)C1(C)C` (centres undefined) the figure was -14.4%; with `CC1CCCCC1n1c(=S)[nH]c2ccccc2c1=O` (centres undefined), 6.6% (active); with `CSc1nc(-c2ccccc2)[nH]c(=S)c1C(C)=O`, 72.6% (active). On to `CCOC(=O)c1ccc(Oc2cc(C)nc(SC)n2)cc1`, for which the activity change, less the hit threshold is 11.9% (active). Next, `CCN(CC)S(=O)(=O)c1cc(OC)ccc1N=Nc1ccc(O)c2ncccc12`: 44.8% (active); `CCCn1c(SCC(N)=O)nc2c(c1=O)C1(CCCC1)Cc1ccccc1-2`: -2.1%.
